A short description of test [1]: binders of probe aFSTL3 on microarray, primary screen, stem cell growth factor project, biochemical, small-molecule microarray, fluorescence 635/667 (AID 1064).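 Also: measures binding of the biotinylated anti-FSTL3 antibody to printed compounds.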 The settings on record: higher = more signal.
A short description of test [2]: binders from COS7 lysate, DM2A8 probe, primary screen, torsin A project, cell lysate, small-molecule microarray, fluorescence 635/667 (AID 1065). To be noted: higher = more signal, COS7 lysate expressing mutant human TOR1A.
The nature of test [3]: binders of probe aFGF2 on microarray, primary screen, stem cell growth factor project, biochemical, small-molecule microarray, fluorescence 635/667 (AID 1067).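 Also: measures binding of biotinylated aFGF2 protein to printed compounds on slides; z-score merges feature fluorescence and signal-to-noise across triplicate slides.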 To be noted: higher = more signal.
Test [4] in a line: binders of probe aFGF10 on microarray, primary screen, stem cell growth factor project, biochemical, small-molecule microarray, fluorescence 635/667 (AID 1071).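 Also: score merges 667 nm spot intensity and signal to noise from triplicate slides.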 The settings on record: higher = more signal.
Test [5] concerns the target Neurogenic locus notch homolog protein 2 (Homo sapiens) (UniProt Q04721). As to the kind of experiment: Notch2 binders on small-molecule microarrays, primary screen, biochemical, small-molecule microarray, 635 nm fluorescence, stem cell growth factors (AID 1073). To be noted: Notch2 binding, higher = more signal.
For test [6], the target named is Pro-neuregulin-1, membrane-bound isoform (Homo sapiens) (UniProt Q02297). As to the kind of experiment: NRG1 binders on small-molecule microarrays, primary screen, psychiatric disease protein project, biochemical, small-molecule microarray, fluorescence 635/667 (AID 1075).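 Also: score combines 667 nm spot fluorescence with signal to noise.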 The settings on record: NRG1 binding, 635 nm fluorescence, higher = more signal.
Test [7] deals with Neuregulin-1 EGF-like domain. As to the kind of experiment: binders of neuregulin-1 EGF-like domain, primary screen, biochemical, small-molecule microarray, 635 nm fluorescence (AID 1081).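 Also: binding of the protein to compounds printed on small-molecule microarray slides.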 The settings on record: small-molecule microarray binding, higher = more signal.
The nature of test [8]: FRG1 promoter luciferase signal modulators, primary screen, FRG1 inhibition for FSHD, cell-based, C2C12 myotubes, firefly/Renilla luciferase, luminescence (AID 1084). The settings on record: higher = more signal, called active from +8 up or from −8 down.
Test [9] can be described thus: binders of probe aFST on microarray, primary screen, stem cell growth factor project, biochemical, small-molecule microarray, fluorescence 635/667 (AID 1086).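 Also: score merges 667 nm fluorescence with signal-to-noise of each printed compound spot.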 To be noted: higher = more signal.
Test [10] can be described thus: binders of probe aHhip on microarray, primary screen, stem cell growth factor project, biochemical, small-molecule microarray, fluorescence 635/667 (AID 1087).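 Also: score merges spot fluorescence at 667nm with spot signal to noise ratio.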 To be noted: higher = more signal.
The test system of test [11] is PRMT1 (protein arginine N-methyltransferase 1). As to the kind of experiment: PRMT1 binders on small-molecule microarrays, primary screen, biochemical, small-molecule microarray, 635 nm fluorescence (AID 1088).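 Also: binding of Prmt1 protein to compounds spotted on small-molecule microarray slides.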 The settings on record: small-molecule microarray binding, higher = more signal.
Test [12] is described as follows: yeast growth modulation, basal conditions, primary screen, YJM789 clinical isolate, OD600, 24 h (AID 1089).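 Also: growth of clinical yeast isolate S. cerevisiae YJM 789 seeded 1000 cells per well; test concentration not given here.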 The settings on record: S. cerevisiae YJM789 growth, higher = more signal, called active from +8 up or from −8 down.
Test [13] can be described thus: fission yeast growth modulation, primary screen, strain 972, OD600, 24 h, no modulator (AID 1090).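 Also: basal condition with compound alone and no growth modifier present; test concentration not given here.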 The settings on record: S. pombe 972 growth, higher = more signal, called active from +8 up or from −8 down.
Test [14] in a line: S. cerevisiae growth modulation with rapamycin, primary screen, strain BY4716, OD600, 96 h (AID 1091). Also: test concentration not given here. The settings on record: higher = more signal, called active from +8 up or from −8 down.
Test [15] addresses Torsin-1A-interacting protein 2 (Homo sapiens) (UniProt Q8NFQ8). As to the kind of experiment: LULL1 binders on small-molecule microarray, primary screen, cell lysate, human LULL1 lysate, 635/667 nm fluorescence (AID 1092).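 Also: probe is lysate of COS7 cells overexpressing human LULL1; score merges per-feature 667 nm fluorescence with signal-to-noise.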 To be noted: hLULL1 lysate binding, 635 nm fluorescence, higher = more signal.
Test [16] in a line: E. coli growth modulation, two-sided OD650, primary screen, E. coli filamentation project, strain DRC41, 24 h (AID 1093).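 Also: MC1000 strain lacking acrAB efflux and sulA so SOS filamentation is blocked; test concentration not given here.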 The settings on record: OD650, 24 h, higher = more signal, called active from +8 up or from −8 down.
A short description of test [17]: small-molecule microarray binders of probe aLefty2, primary screen, biochemical, biotinylated probe, 635/667 nm fluorescence (AID 1094).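 Also: score merges spot fluorescence near 667 nm with spot signal-to-noise ratio.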 To be noted: higher = more signal.
The test system of test [18] is Noggin (protein binding on small-molecule microarray). As to the kind of experiment: Noggin binders on small-molecule microarray, primary screen, biochemical, 635/667 nm fluorescence (AID 1095).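 Also: score merges 667 nm feature fluorescence with signal to noise over triplicate slides.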 The settings on record: 635 nm fluorescence, higher = more signal.
Test [19] deals with Neurogenic locus notch homolog protein 3 (Homo sapiens) (UniProt Q9UM47). As to the kind of experiment: NOTCH3 binders on small-molecule microarray, primary screen, biochemical, 635/667 nm fluorescence (AID 1096). To be noted: NOTCH3 binding, 635 nm fluorescence, higher = more signal.
The nature of test [20]: small-molecule microarray binders of probe aEGFR, primary screen, biochemical, biotinylated probe, 635/667 nm fluorescence (AID 1097).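 Also: probe is a biotinylated anti-EGFR antibody binding compounds printed on slides; score combines fluorescence near 667 nm and signal to noise of each spot.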 To be noted: higher = more signal.

Each structure is given as a SMILES string. Calls of active or inactive are those of the source.

Chain of Pro-neuregulin-1, membrane-bound isoform (Homo sapiens) (Q02297 whole entry, looked up, the tested form may be a part, canonical isoform): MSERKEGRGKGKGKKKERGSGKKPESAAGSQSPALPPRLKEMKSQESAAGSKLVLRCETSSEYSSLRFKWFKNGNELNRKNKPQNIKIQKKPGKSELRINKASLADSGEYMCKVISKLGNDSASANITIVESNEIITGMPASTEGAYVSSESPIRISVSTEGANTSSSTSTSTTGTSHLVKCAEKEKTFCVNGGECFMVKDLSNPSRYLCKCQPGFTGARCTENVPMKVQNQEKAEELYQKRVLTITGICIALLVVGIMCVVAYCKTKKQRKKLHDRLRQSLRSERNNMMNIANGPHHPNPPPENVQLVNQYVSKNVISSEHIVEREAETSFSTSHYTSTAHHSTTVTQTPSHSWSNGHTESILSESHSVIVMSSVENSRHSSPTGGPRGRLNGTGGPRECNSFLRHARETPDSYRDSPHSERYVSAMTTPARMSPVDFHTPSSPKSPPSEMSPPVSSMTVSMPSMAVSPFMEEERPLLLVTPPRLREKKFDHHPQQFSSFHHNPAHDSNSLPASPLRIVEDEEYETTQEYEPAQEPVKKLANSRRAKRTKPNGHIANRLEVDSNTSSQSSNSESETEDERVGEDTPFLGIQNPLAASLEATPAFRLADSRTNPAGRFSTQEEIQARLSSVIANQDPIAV
Chain of Neurogenic locus notch homolog protein 2 (Homo sapiens) (Q04721 whole entry, looked up, canonical isoform): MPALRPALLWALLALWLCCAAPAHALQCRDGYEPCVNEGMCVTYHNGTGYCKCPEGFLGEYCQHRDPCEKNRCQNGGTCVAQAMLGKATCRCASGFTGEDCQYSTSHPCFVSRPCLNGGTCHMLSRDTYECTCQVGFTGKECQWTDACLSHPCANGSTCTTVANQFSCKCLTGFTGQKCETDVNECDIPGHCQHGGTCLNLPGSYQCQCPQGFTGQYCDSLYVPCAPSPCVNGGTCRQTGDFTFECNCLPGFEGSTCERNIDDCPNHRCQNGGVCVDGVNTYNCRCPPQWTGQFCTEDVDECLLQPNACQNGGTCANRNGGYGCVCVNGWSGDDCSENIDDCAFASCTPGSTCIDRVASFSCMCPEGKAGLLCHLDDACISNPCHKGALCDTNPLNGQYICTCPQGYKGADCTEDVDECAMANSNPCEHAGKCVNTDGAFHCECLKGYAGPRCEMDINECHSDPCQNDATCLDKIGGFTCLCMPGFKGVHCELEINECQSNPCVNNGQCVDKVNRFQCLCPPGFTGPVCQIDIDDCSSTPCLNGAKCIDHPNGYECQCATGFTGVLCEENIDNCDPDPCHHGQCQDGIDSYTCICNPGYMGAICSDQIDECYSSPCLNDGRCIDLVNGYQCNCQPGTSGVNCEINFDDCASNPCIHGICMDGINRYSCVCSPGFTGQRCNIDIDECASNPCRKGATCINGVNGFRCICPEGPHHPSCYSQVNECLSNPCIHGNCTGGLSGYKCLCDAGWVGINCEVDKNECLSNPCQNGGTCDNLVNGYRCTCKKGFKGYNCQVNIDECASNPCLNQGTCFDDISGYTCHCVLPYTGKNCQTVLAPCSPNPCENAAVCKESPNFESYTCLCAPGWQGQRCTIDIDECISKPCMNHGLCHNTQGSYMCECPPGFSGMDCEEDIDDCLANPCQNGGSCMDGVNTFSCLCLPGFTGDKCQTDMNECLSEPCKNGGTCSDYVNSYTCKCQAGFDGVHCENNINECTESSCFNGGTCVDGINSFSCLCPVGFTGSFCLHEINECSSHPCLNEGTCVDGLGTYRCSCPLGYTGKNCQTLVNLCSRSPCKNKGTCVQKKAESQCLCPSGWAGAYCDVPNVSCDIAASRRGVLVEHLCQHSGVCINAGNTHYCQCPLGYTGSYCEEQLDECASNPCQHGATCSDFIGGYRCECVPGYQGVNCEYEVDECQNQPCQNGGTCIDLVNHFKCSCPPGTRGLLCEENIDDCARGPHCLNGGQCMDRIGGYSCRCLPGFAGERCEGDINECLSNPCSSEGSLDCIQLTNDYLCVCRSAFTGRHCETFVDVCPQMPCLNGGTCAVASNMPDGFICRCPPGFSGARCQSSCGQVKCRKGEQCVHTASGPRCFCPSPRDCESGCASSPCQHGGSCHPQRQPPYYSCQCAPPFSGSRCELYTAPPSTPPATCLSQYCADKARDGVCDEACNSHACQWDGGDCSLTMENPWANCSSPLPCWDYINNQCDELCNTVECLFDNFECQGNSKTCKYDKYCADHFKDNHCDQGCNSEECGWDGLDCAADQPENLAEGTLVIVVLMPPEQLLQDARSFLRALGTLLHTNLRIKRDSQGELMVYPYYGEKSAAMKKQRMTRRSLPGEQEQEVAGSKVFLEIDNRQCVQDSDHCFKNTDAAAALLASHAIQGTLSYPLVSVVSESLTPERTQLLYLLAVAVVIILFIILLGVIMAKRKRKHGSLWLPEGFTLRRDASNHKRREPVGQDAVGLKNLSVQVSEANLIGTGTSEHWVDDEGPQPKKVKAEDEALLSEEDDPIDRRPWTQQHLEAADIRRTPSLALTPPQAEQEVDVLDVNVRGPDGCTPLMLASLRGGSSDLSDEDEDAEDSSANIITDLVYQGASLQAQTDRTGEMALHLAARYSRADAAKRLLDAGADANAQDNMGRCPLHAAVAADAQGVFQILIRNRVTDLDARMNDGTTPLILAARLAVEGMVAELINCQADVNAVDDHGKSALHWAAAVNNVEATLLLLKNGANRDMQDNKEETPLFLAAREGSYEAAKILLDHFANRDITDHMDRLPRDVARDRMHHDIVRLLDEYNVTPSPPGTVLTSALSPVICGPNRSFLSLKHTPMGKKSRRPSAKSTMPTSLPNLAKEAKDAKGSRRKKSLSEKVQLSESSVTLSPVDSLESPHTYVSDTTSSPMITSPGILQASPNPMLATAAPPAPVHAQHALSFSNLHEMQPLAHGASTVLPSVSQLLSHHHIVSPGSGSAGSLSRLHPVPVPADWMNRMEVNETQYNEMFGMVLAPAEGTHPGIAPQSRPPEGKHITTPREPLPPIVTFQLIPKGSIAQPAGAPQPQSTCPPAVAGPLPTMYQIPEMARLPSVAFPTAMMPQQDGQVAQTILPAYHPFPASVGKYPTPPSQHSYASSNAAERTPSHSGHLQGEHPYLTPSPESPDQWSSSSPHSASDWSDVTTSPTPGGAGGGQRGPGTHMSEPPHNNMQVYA
Chain of Torsin-1A-interacting protein 2 (Homo sapiens) (Q8NFQ8 whole entry, looked up): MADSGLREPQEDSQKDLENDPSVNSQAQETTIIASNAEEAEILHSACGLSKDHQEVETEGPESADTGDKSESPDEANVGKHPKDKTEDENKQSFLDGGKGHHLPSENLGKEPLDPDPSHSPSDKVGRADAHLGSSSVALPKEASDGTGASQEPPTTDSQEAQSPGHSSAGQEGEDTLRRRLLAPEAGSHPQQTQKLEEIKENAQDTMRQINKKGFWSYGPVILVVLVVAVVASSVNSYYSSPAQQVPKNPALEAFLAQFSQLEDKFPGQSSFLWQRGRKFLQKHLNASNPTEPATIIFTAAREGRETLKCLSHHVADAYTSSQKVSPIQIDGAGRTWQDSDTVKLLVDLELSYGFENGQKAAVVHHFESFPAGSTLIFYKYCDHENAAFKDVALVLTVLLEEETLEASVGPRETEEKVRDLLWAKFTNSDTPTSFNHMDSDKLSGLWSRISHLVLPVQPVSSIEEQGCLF

Take `Cn1c2c(c3ccccc31)C(=O)C1NC2C=CC1(C)C(=O)OCc1ccccc1` (stereo not given): the composite z-score in [1] was 1.03; in test [2] it was 0.979; in test [3], -0.176; in [4] it was -1.31; in test [5] it was -1.15; in test [6], 1.06. The composite z-score in [7] was 0.467; in test [9] it was -0.478; in [10], -0.0645; in [11] it was 0.417; in test [15] it was 3.1; in [17], -0.0097. Also, the composite z-score in test [18] was -2.04; in [19] it was -0.258; in test [20], -0.264. Further, the z-score in test [8] was -1.52 (inactive); in test [12], -0.566 (inactive); in test [13] it was 0.35 (inactive); in test [14] it was -0.233 (inactive); in test [16] it was -1.01 (inactive).

For `CC(C)N1C(=O)c2ccccc2[C@](C)(C(=O)NCCCN(C)C)[C@@H]1c1ccc(CO)cc1`, the composite z-score in test [1] was 0.261; in test [2], 1.04; in test [3], -0.154; in test [4] it was -0.231; in test [5], -0.595; in [6], 0.724. The composite z-score in test [7] is 1.07; in [9] it was -0.128; in test [10], -0.0672; in test [11], -0.109; in test [15], 2.41; in test [17], 0.0071. Moreover, the values for the composite z-score in [18], in test [19] and in test [20] were -0.818, -1.28 and -0.22, respectively. For the same molecule, the z-score in test [8] was 1.47 (inactive); in [12], -0.763 (inactive); in test [13], -1.26 (inactive); in test [14], -1.36 (inactive); in test [16] it was 0.0321 (inactive).

Regarding `CCCCN1CC=CC23O[C@@H]4C=CCCOC(=O)C4[C@H]2C(=O)N(CCCO)[C@@H]3C1=O` (stereo not given in full), the composite z-score in [1] was -0.0115; in test [2], -0.265; in test [3], -0.147; in test [4], -0.609; in test [5], -1.08; in test [6], -0.931. The composite z-score in test [7] is -0.053; in [9], -0.277; in test [10], -0.191; in test [11], -0.253; in test [15], -0.748; in [17] it was -0.172. In addition, the composite z-score is 0.217 in [18], -1.68 in test [19] and -0.244 in [20]. The z-score in test [8] was 0.211 (inactive); in [12] it was -0.174 (inactive); in test [13] it was -0.788 (inactive); in test [14] it was -0.497 (inactive); in test [16], 1.02 (inactive).

As for `CCOC(=O)C=Cc1cccc(OC)c1O`, the composite z-score is -0.0086 in test [1]; 0.689 in test [2]; -0.0894 in test [3]; -0.572 in test [4]; -1.37 in test [5]; -0.196 in test [6]. For the same molecule, the composite z-score in [7] was 0.189; in [9], -0.722; in test [10] it was -0.439; in [11], 0.124; in [15] it was 0.0496; in test [17], -0.249. Moreover, the values for the composite z-score in test [18], in [19] and in test [20] were -1.09, -0.125 and -0.209, respectively. In addition, the z-score in test [8] is 6.99 (inactive); in [12] it was -9.3 (active); in test [13] it was -7.21 (inactive); in test [14], -0.346 (inactive); in [16], -0.0998 (inactive).

Take `Cc1cc(C)c(C(O)C2C=CC3C(=O)NC(=O)C3N2Nc2ccccn2)c(C)c1` (stereo not given): the composite z-score in [1] is 0.36; in test [2], 0.135; in test [3], -0.0878; in test [4], 0.0012; in [5] it was 0.486; in [6], 1.65. The composite z-score in test [7] came to 0.986; in [9] it was 0.578; in test [10], 0.0373; in test [11], 0.442; in [15] it was 1.65; in test [17], 0.0961. Moreover, the composite z-score in test [18] is 0.0197; in test [19] it was 0.525; in [20], 0.0221. In addition, the z-score in test [8] is 1.03 (inactive); in test [12] it was 0.441 (inactive); in test [13], 1.11 (inactive); in test [14], 0.415 (inactive); in test [16] it was -1.16 (inactive).
